Among the data in PubChem BioAssay AID449739 (Vanderbilt High Throughput Screening Facility, 2010) are B-score values, retold here.

Screen size: about 100,000 compounds; about 4,200 (4.2%) were called active. This excerpt belongs to a sample that is enriched for actives. Unmarked numbers belong to inactive results.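 The calls were made as follows: active = single-dose well whose peak fluorescence ratio is a statistical outlier from its plate by either plate-standardised score or position-corrected B-score; inactive = the rest.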

For the assay, the target named is Voltage-dependent T-type calcium channel subunit alpha-1H (Homo sapiens) (UniProt O95180). The assay can be described thus: Cav3.2 calcium influx blockers – cell-based, Fluo-4 calcium fluorescence, FDSS, MLSMR library, primary screen (AID 449739). The conditions noted are these: Cav3.2-expressing cells, at 10 µM, hits give low values.
Sequence of Voltage-dependent T-type calcium channel subunit alpha-1H (Homo sapiens) (O95180 whole entry, looked up): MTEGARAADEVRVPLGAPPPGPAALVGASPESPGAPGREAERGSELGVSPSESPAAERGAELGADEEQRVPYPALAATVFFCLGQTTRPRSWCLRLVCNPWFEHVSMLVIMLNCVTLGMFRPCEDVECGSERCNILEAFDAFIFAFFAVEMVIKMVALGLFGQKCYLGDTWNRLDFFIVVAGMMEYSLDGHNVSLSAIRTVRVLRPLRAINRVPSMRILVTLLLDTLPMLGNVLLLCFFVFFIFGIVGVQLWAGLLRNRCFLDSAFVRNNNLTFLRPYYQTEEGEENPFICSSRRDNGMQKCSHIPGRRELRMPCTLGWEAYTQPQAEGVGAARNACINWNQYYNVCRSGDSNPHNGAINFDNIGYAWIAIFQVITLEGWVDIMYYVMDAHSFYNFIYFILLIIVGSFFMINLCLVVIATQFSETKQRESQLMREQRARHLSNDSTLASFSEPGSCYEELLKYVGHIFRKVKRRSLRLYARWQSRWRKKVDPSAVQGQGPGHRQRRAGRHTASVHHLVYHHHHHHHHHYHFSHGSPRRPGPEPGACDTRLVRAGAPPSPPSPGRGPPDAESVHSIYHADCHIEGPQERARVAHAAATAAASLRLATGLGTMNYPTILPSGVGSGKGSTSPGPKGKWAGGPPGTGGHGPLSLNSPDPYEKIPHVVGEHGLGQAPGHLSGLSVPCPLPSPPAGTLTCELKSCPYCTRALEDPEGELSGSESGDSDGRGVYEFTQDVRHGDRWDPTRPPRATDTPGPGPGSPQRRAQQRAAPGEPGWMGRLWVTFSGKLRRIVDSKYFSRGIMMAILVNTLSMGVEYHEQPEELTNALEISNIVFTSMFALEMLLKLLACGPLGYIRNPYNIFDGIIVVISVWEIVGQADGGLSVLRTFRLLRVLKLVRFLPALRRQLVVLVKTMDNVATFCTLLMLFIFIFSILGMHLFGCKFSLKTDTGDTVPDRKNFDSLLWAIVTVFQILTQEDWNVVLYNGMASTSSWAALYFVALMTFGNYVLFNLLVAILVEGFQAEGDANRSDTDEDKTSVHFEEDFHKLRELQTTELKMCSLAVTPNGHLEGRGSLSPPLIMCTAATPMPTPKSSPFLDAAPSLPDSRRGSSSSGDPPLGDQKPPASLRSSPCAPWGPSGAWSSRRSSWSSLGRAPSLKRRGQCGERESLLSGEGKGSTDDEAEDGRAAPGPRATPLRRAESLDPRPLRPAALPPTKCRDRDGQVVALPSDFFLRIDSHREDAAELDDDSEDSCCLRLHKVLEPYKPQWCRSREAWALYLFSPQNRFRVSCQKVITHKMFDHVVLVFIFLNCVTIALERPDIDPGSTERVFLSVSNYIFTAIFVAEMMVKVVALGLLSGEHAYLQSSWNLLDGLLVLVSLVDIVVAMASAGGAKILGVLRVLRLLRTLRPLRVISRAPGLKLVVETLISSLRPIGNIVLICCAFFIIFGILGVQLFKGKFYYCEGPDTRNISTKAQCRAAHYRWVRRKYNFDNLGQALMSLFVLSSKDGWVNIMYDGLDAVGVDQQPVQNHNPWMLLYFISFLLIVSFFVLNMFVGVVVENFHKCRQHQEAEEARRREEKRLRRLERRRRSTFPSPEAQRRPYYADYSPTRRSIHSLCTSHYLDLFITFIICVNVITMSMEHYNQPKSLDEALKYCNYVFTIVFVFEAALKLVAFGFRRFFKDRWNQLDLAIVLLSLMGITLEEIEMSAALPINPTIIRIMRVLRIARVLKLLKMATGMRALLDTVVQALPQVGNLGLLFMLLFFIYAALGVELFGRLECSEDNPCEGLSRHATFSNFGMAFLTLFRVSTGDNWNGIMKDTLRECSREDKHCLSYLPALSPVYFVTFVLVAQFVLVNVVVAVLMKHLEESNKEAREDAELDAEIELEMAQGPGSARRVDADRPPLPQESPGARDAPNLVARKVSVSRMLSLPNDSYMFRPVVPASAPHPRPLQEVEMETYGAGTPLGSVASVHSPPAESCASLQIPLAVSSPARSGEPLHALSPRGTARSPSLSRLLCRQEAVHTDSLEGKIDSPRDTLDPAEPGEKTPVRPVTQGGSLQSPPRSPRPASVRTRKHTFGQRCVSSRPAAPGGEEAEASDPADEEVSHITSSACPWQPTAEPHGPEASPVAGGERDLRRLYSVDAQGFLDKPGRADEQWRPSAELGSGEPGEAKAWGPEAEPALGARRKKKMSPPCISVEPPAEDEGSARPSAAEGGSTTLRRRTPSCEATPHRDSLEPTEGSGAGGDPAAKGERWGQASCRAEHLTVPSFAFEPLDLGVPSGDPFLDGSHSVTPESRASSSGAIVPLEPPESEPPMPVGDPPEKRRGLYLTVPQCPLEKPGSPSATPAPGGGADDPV
In the case of `COCCOCCn1cnc2ccccc21`, the B-score was 0.734.

`O=c1c2ccccc2nc2n1C(CSc1ccc(F)cc1)CN2` (stereo not given): the B-score is 1.22.

Take `Cc1cccc(NC(=S)NCc2ccc3[nH]c4c(c3c2)CCCC4)c1`: the B-score was -3.54.

In the case of `CC1CN(c2nc(-c3ccccc3)nnc2-c2ccccc2)CC(C)O1` (stereo not given), the B-score is -0.222.

For `COc1ccc(Cl)cc1C(=O)NCC#N`, the B-score is 0.746.

As for `Cc1cccc(NC(=O)C(C)N2C(=O)C3C4CC(C(Br)C4Br)C3C2=O)c1` (stereo not given), the B-score is -4.83 (active).

For the molecule `CCOc1ccc2nc(N3CCCN(C(=O)Nc4ccccc4C)CC3)c(C#N)cc2c1`, the B-score is -4.45 (active).

Turning to `Cc1[nH]c2ccccc2c1C(=O)COC(=O)C(C)C`, the B-score was 0.085.

For `O=C(Nc1ccc(Cl)cc1)N1CCc2[nH]c3ccccc3c2C1`, the B-score is -6.38 (active).

For `O=C(O)CC(c1ccccc1)n1cnnn1` (stereo not given), the B-score was 0.533.

Take `CC(C)(C)c1ccc(C(=O)NCCC(=O)NCc2ccco2)cc1`: the B-score is -0.22.

As to `O=C(CSCc1ccccc1Cl)NNC(=O)c1ccccc1`, the B-score was -0.234.

Regarding `O=C(O)C1CC=CCC1C(=O)Nc1ccccc1C(=O)N1CCN(c2ccccc2)CC1` (stereo not given), the B-score was 0.0959.

For `CC(C)(C)NC(=O)NC(=O)COC(=O)CCC1CCCCC1`, the B-score was -0.871.

With `CC(C)NC(=O)NCCCCCCS(C)=O` (stereo not given), the B-score is 0.449.

Regarding `COc1ccccc1N1CCN(Cc2ccc(OC)c3ccccc23)CC1`, the B-score is -1.06.

As to `COCCCn1c(Cc2csc(Nc3cccc(Cl)c3)n2)nnc1SCC(=O)OC1CCCCC1`, the B-score was -7.39 (active).

With `COc1ccc(C2/C=C\CN(CC(C)C)CC(=O)N2Cc2ccc(F)cc2)cc1` (stereo not given), the B-score is -0.399.

For the molecule `COC(=O)c1cc(Cl)c(NC(=O)c2ccco2)cc1OC`, the B-score is -0.41.

As to `CC(C)[C@@H]1NC(=O)c2cc([N+](=O)[O-])cc(I)c2NCCC[C@@H](C(=O)NC(CC(=O)O)C(N)=O)NC(=O)[C@H](CO)NC1=O` (stereo not given in full), the B-score was 0.105.

On to `COc1ccc(NC(=S)N2N=CCC2c2ccccc2)cc1` (stereo not given), for which the B-score is 0.319.

For the molecule `C1=C(CCNc2ncnc3c2cnn3-c2ccccc2)CCCC1`, the B-score is -0.0964.

`O=C(COc1ccc(Cl)cc1)NCCC1=CCCCC1`: the B-score was -2.12.

As for `COc1ccc(CCNC(=O)CCCCn2c(=O)[nH]c3ccccc3c2=O)cc1OC`, the B-score is 0.545.

`COc1ccc(CNC(=O)[C@@H]2CC=C[C@@H]3CCN(C4CC4)C(=O)[C@@H]32)cc1`: the B-score is 1.86.

Consider `Cn1nc(C(F)(F)F)c(C(=O)Nc2cccc(C(F)(F)F)c2)c1SCc1ccc(Cl)cc1`, for which the B-score is -4.7.

As to `COc1ccc(NC(=O)CSc2nc(NS(=O)(=O)c3ccc(C)cc3)cc(=O)[nH]2)cc1`, the B-score was -6.39 (active).

In the case of `Clc1cccc(-c2nc3nc4ccccc4nc3n2Cc2ccco2)c1`, the B-score is -2.21.

Take `COC(=O)CN(c1nc(C)c(Cl)c(OC)n1)S(=O)(=O)c1ccc(C)cc1`: the B-score is -3.54 (active).

Consider `Fc1ccc(CSc2nnc(-c3cc4c(s3)-c3ccccc3CC4)o2)cc1`, for which the B-score was -3.39 (active).

For `O=C(Cn1cc(C(=O)c2cccs2)c2ccccc21)NCc1cccs1`, the B-score is -4.4 (active).

As to `COc1cccc(-c2cc(C(=O)N/N=C/c3ccc(OC)c(COC(C)=O)c3)c3ccccc3n2)c1`, the B-score was -0.321.

Regarding `CC1CCN(c2nc3c(c(=O)[nH]c(=O)n3C)n2CCCc2ccccc2)CC1`, the B-score is -5.1 (active).

As to `Cc1cccc(C(=O)Nc2ccc(C(=O)/C=C/c3cccs3)cc2)c1`, the B-score was -1.78.

Regarding `CC1(OC(=O)C2CCCC2)C(=O)C=C2C=C(c3ccc(C#N)cc3)OC=C2C1=O` (stereo not given), the B-score was -0.314.

For the molecule `COC(=O)c1ccc(NC(=O)Nc2ccc(C)cc2)cc1`, the B-score was 0.0358.

As for `C[C@@H](C(=O)N1CCNCC1)n1cc(CCC(=O)O)nn1`, the B-score was 0.81.

Turning to `COc1cc(OC)c(/C=N/NC(=O)c2ccc([N+](=O)[O-])cc2)cc1Br`, the B-score was -0.234.

As for `O=C(Nc1ccccc1)c1cccnc1Nc1ccccc1`, the B-score was 0.697.

On to `CS(=O)(=O)N(CC(O)Cn1c2ccccc2c2ccccc21)c1cccc2ccccc12` (stereo not given), for which the B-score is 1.02.

Take `COC(=O)c1ccc(Sc2ccc(F)cc2)c(N)c1`: the B-score is -2.9.

`CC(Sc1nc2c([nH]c3ccccc32)c(=O)n1C)c1ccccc1` (stereo not given): the B-score was 0.215.

In the case of `O=C(CC1NCCNC1=O)Nc1ccc(Oc2ccccc2)cc1` (stereo not given), the B-score is -5.21 (active).

In the case of `O=c1cc(CO)oc(C(Nc2cccc(C(F)(F)F)c2)c2ccccn2)c1O` (stereo not given), the B-score was -0.112.

As to `CCN1CCN(Cc2nc3c(c(=O)n(C)c(=O)n3C)n2CC(=O)c2ccccc2)CC1`, the B-score was 0.531.

With `C=C(C)C(=O)Nc1cccc(C2=NOC3(C2)C[C@H](C(N)=O)N(C(=O)C(c2ccccc2)c2ccccc2)C3)c1` (stereo not given in full), the B-score was -0.703.

Turning to `O=S(=O)(O)c1nc2ccccc2n1Cc1ccc(Cl)cc1`, the B-score was -0.194.

Turning to `N#CCc1c(C#N)c(N)nc(N2CCCC2)c1C#N`, the B-score was 0.949.

`Cn1ccnc1-c1nnn(-c2ccc(F)cc2)n1`: the B-score is -0.241.

For the molecule `Cc1c(C(=O)OC(C)C)sc(NC(=O)c2cccnc2)c1C#N`, the B-score was -2.15.

Take `COCC(C)NC(=O)c1ccc(-n2nc(C(F)(F)F)cc2-c2cccs2)cc1` (stereo not given): the B-score was -0.0574.

On to `CCCc1nc2ccccc2c(=O)n1NC(=O)c1c(O)c2ccccc2[nH]c1=O`, for which the B-score was -3.3 (active).

For the molecule `O=C(Nc1ccccc1)O/N=C1\CCCCC1c1ccc([N+](=O)[O-])cc1[N+](=O)[O-]` (stereo not given), the B-score is -1.88.

Turning to `O=C(CN1CCN(c2ncc(C(F)(F)F)cc2Cl)CC1)Nc1ccc2c(c1)OCO2`, the B-score is -1.4.

As for `CCC(C)NC(=O)c1c(N)n(/N=C/c2cccs2)c2nc3ccccc3nc12` (stereo not given), the B-score is -0.663.

As for `Cc1ccccc1NC(=O)Cc1nnc(SCC(=O)N2CCN(c3ccccc3)CC2)n1C`, the B-score is 0.445.

In the case of `COc1ccc(C(C(=O)NCc2ccccc2)N(Cc2cccs2)C(=O)c2cnccn2)cc1` (stereo not given), the B-score is -0.0118.

`O=C(Cn1nnc(-c2ccc(CN3CCOCC3)cc2)n1)NC1CCCCC1`: the B-score was -0.444.

In the case of `COc1ccc(-c2cn(-c3ccc(C)cc3)c(=O)n2CC(=O)Nc2ccc(OC)c(OC)c2)cc1`, the B-score was -1.46.

In the case of `O=C(CSCc1ccc([N+](=O)[O-])cc1)NCCSCc1ccccc1`, the B-score was -6.39 (active).

Turning to `O=C(Cc1ccc2c(c1)CCCC2)Nc1ccccc1Cl`, the B-score is -0.144.

`Cc1ccc(-n2c(C)cc(/C=N/Nc3ccc([N+](=O)[O-])cn3)c2C)c(C)c1`: the B-score is -3.21.

For `COc1ccc(SCCN2CCN(CC(C)C)CCC2=O)cc1`, the B-score was 0.677.

Consider `Cc1nc(SCC(=O)c2ccccc2)c([N+](=O)[O-])[nH]1`, for which the B-score was 0.184.

As for `COc1ccccc1-c1n[nH]c2c1[C@H](C)CC[C@H]2C(C)C`, the B-score is -2.06.

Consider `COc1ccc(NS(=O)(=O)c2ccc(NC(=S)NC(=O)CC(C)C)cc2)cc1`, for which the B-score was -2.74.

As to `CCOC(=O)CN1C(=O)N[C@@H](c2ccc(Br)cc2)C(C(C)=O)=C1C`, the B-score was 1.08.

Consider `CCOC(=O)C[C@H]1c2ccc(C(F)(F)F)cc2S(=O)(=O)N1c1ccccc1`, for which the B-score was -2.6.

Take `COc1ccc(/C=C/C(=O)Nc2c(C)nn(C)c2C)cc1COc1ccc(Br)cc1`: the B-score is -1.13.

Regarding `N/C(=N\OC(=O)CCC1CCCCC1)c1ccccn1`, the B-score is 0.693.

In the case of `CCOc1ccc(C(CCc2ccccc2)NC(=O)c2ccc(OC)c(OC)c2)cc1OCC` (stereo not given), the B-score is -1.85.

Take `O=C(NC1(C(F)(F)F)N=C2SCCN2C1=O)c1ccco1` (stereo not given): the B-score is 0.645.

Turning to `CCCCC(=O)N/N=C(\C)CC(=O)Nc1cc(Cl)ccc1OC`, the B-score is -2.17.

In the case of `OCCCN1c2ccccc2Nc2nnc(-c3ccccc3)cc21`, the B-score was 0.492.

In the case of `CCCCN1C(=S)NC[C@@H]1C(C)CC` (stereo not given in full), the B-score is -0.603.

Regarding `COc1cccc2c1OCC(C(=O)NCc1ccc(Cl)cc1Cl)=C2`, the B-score was -1.48.

For `O=C(O)C1CC=C(Cl)CC1C(=O)NCc1ccccc1` (stereo not given), the B-score was 0.671.

`C[C@H]1CC[C@]2(O[C@@H](CCO)C[C@@H](O)[C@@H]2O)O1`: the B-score was -0.0046.

As to `N=c1n(Cc2ccc(Cl)cc2)c2ccccc2n1CC(O)c1ccco1` (stereo not given), the B-score was -3.51 (active).

`COc1ccc(-c2nc3ccccc3n2CCC(C)C)cc1OC`: the B-score was -6.94 (active).
